For assay [1], the system named is Plasmodium falciparum Sir2 (PF13_0152, Sir2A). Nature of the assay: Plasmodium falciparum Sir2A binding compounds – biochemical, small-molecule microarray, 635 nm fluorescence, primary screen (AID 1098).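 Note: score merges spot fluorescence intensity with its signal-to-noise ratio.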 The following applies: fluorescence 635 nm, higher = more signal.
Assay [2] in a line: probe aDKK1 binding to arrayed compounds – biochemical, biotinylated probe, 635/667 nm fluorescence, primary screen (AID 1099).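 Note: score merges 667nm spot fluorescence with signal to noise across triplicate slides.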 The following applies: small-molecule microarray, higher = more signal.
The nature of assay [3]: probe aCHRDL2 binding to arrayed compounds – biochemical, biotinylated probe, 635/667 nm fluorescence, primary screen (AID 1100). The note with it: small-molecule microarray, higher = more signal.
Assay [4] is described as follows: change in splice reporter luminescence, either direction, cell-based, HEK293, spliceosome inhibition project, primary screen (AID 1101).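 Note: HEK293 cells carrying a splicing-competent luciferase reporter gene; test concentration not given here.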 The note with it: HEK293 splicing luciferase reporter, 24 h, higher = more signal, called active from +8 up or from −8 down.
In assay [5] the target is Fibroblast growth factor 10 (Homo sapiens) (UniProt O15520). As to the kind of experiment: compounds binding fibroblast growth factor 10 – biochemical, small-molecule microarray, 635 nm fluorescence, primary screen (AID 1102). The following applies: FGF10 binding, fluorescence 635 nm, higher = more signal.
Fibroblast growth factor 10 (Homo sapiens), sequence (O15520 whole entry, looked up): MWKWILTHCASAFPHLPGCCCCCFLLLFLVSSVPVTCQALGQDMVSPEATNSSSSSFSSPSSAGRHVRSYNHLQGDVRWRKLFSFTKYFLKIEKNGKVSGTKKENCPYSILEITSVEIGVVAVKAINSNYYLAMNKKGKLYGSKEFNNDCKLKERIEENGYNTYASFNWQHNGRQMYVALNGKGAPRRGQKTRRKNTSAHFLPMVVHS
Assay [6] has as its system glycogen synthase kinase-3 (GSK3A per assay name; protocol says GSK3B). As to the kind of experiment: compounds binding glycogen synthase kinase-3 – biochemical, small-molecule microarray, 635 nm fluorescence, GSK3A, primary screen (AID 1103). Note: the record names both GSK3A and GSK3B. The note with it: fluorescence 635 nm, higher = more signal.
Assay [7] concerns the target Epidermal growth factor receptor (Homo sapiens) (UniProt P00533). As to the kind of experiment: compounds binding epidermal growth factor receptor – biochemical, small-molecule microarray, 635 nm fluorescence, primary screen (AID 1104).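 Note: score merges 667 nm emission intensity with spot signal to noise over triplicate slides.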 The note with it: EGFR binding, higher = more signal.
Assay [8] has as its target Follistatin-related protein 3 (Homo sapiens) (UniProt O95633). Nature of the assay: compounds binding follistatin-related protein 3 – biochemical, small-molecule microarray, 635 nm fluorescence, primary screen (AID 1105).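 Note: score merges emission near 667 nm and signal to noise per printed spot across three slides.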 The following applies: FSTL3 binding, higher = more signal.
The target of assay [9] is Dickkopf-related protein 1 (Homo sapiens) (UniProt O94907). Nature of the assay: small molecules binding DKK1 protein – biochemical, small-molecule microarray, 635 nm fluorescence scan, primary screen (AID 1106).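 Note: score merges emission near 667 nm with signal to noise over three replicate slides.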 The note with it: higher = more signal.
Dickkopf-related protein 1 (Homo sapiens), sequence (O94907 whole entry, looked up): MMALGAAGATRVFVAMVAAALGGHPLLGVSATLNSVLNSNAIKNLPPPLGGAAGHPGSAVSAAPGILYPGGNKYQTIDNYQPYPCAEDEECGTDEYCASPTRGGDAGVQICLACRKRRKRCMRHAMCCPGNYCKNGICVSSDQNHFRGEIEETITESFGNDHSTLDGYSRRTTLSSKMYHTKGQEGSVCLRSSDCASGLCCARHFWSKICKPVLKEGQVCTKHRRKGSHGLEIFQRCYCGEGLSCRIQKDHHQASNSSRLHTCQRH
Assay [10] deals with Inhibin beta A chain (activin A). Nature of the assay: small molecules binding activin A – biochemical, small-molecule microarray, 635 nm fluorescence scan, primary screen (AID 1107).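 Note: mouse activin A protein probed at 4.33 µg/mL on printed slides; score merges bound-protein fluorescence near 667 nm with spot signal-to-noise.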 The following applies: INHBA, higher = more signal.
The subject of assay [11] is Human papillomavirus type 1a protein E7 (residues 44-93). As to the kind of experiment: small molecules binding HPV E7 44-93 – biochemical, small-molecule microarray, residues 44-93, 635 nm fluorescence, primary screen (AID 1108).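 Note: E7 fragment applied at 1 µg/mL in TBST for 1 h at 4 C; score combines spot fluorescence with its signal to noise ratio.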 The following applies: fluorescence 635 nm, higher = more signal.
Assay [12] can be described thus: hepatitis C replication reporter changes, two-sided – Huh7 cells, luciferase reporter, HCV replication inhibitor project, primary screen (AID 1109).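 Note: huh7 hepatoma cells harbouring a luciferase neomycin HCV replicon reporter; luciferase luminescence as measure of HCV replicon replication; test concentration not given here.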 The following applies: Huh7 HCV replicon luciferase reporter, 48 h; higher = more signal.
Assay [13] deals with Left-right determination factor 2 (Homo sapiens) (UniProt O00292). As to the kind of experiment: small molecules binding LEFTY2 protein – biochemical, small-molecule microarray, 635 nm fluorescence scan, primary screen (AID 1110). The note with it: higher = more signal.
Left-right determination factor 2 (Homo sapiens), sequence (O00292 whole entry, looked up): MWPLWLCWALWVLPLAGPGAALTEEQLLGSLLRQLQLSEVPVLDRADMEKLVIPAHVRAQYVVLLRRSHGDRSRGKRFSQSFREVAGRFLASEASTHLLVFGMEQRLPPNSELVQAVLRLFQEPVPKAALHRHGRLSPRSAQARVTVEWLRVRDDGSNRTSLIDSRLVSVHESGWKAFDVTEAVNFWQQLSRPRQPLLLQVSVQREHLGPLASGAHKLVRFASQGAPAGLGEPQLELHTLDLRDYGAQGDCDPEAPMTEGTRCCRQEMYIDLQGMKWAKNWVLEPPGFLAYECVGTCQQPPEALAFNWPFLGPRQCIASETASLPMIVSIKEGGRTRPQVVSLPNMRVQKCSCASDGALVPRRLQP
Assay [14] concerns the target Calmodulin-1 (Homo sapiens) (UniProt P0DP23). As to the kind of experiment: small molecules binding calmodulin-1 with EGTA – biochemical, small-molecule microarray, Cy5-labelled CALM1, profiling panel (AID 1111).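 Note: labelled calmodulin applied in Tris saline Tween buffer holding calcium plus EGTA and DTT.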 The following applies: Cy5-CALM1 binding fluorescence, higher = more signal.
Assay [15] shares this target. As to the kind of experiment: small molecules binding Ca-loaded calmodulin-1 – biochemical, small-molecule microarray, Cy5-labelled CALM1, plus calcium, artefact control for SMM control-protein annotation, profiling panel (AID 1112).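 Note: score merges spot fluorescence with signal to noise from triplicate slides.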 The note with it: Cy5-CALM1 binding fluorescence, higher = more signal.
Assay [16] in a line: probe aWnt5a binding to arrayed compounds – biochemical, biotinylated probe, 635/667 nm fluorescence, primary screen (AID 1113).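 Note: score merges 667 nm fluorescence intensity with signal-to-noise per printed feature.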 The note with it: small-molecule microarray, higher = more signal.
The nature of assay [17]: probe aShh binding to arrayed compounds – biochemical, biotinylated probe, 635/667 nm fluorescence, primary screen (AID 1114).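 Note: probe is biotin-labelled aShh protein from a stem cell growth factor screen; measures binding of labelled protein to compounds printed on the slide; score merges feature fluorescence at 667 nm with signal-to-noise.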 The note with it: small-molecule microarray, higher = more signal.
Assay [18] is described as follows: probe aNog binding to arrayed compounds – biochemical, biotinylated probe, 635/667 nm fluorescence, primary screen (AID 1115).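 Note: probe is biotinylated aNog protein used at 0.15 µg/mL for 1 h at 4 C; z-score combines 667 nm fluorescence of each spot with its signal to noise.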 The following applies: small-molecule microarray, higher = more signal.
Assay [19] concerns the target Torsin-1A-interacting protein 1 (Homo sapiens) (UniProt Q5JTV8). As to the kind of experiment: compound microarray binding of lysate hLAP1 – cell lysate, small-molecule microarray, COS7 lysate, 635/667 nm fluorescence, primary screen (AID 1116). The following applies: 635 nm fluorescence, higher = more signal.
In assay [20] the target is Alpha-bungarotoxin (Bungarus multicinctus) (UniProt P60615). As to the kind of experiment: compounds binding labelled alpha-BTX control protein – biochemical, small-molecule microarray, Alexa647 label, 635/667 nm fluorescence, artefact control for SMM control protein annotation, profiling panel (AID 1117). The following applies: alpha-BTX-A647 binding fluorescence, higher = more signal.
Alpha-bungarotoxin (Bungarus multicinctus), sequence (P60615 whole entry, looked up): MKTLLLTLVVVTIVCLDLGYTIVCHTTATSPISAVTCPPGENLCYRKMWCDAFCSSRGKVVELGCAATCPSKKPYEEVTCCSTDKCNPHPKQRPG

Active and inactive are the calls of the source.

Torsin-1A-interacting protein 1 (Homo sapiens), sequence (Q5JTV8 whole entry, looked up): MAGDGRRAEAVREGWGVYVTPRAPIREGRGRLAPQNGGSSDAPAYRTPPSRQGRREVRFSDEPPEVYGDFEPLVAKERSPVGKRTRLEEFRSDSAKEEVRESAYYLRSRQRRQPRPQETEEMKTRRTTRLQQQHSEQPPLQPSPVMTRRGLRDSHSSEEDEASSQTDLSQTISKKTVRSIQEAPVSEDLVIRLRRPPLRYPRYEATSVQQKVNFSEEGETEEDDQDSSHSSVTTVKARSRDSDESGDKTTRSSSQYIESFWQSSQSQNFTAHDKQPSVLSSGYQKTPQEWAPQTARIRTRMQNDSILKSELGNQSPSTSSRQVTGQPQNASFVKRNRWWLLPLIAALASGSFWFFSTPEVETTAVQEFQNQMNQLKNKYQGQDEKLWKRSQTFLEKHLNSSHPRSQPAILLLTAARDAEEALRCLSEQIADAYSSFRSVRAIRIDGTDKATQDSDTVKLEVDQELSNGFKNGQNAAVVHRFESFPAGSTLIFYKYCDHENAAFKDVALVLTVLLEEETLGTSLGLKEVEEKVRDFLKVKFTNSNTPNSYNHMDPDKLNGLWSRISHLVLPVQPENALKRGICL
Epidermal growth factor receptor (Homo sapiens), sequence (P00533 whole entry, looked up): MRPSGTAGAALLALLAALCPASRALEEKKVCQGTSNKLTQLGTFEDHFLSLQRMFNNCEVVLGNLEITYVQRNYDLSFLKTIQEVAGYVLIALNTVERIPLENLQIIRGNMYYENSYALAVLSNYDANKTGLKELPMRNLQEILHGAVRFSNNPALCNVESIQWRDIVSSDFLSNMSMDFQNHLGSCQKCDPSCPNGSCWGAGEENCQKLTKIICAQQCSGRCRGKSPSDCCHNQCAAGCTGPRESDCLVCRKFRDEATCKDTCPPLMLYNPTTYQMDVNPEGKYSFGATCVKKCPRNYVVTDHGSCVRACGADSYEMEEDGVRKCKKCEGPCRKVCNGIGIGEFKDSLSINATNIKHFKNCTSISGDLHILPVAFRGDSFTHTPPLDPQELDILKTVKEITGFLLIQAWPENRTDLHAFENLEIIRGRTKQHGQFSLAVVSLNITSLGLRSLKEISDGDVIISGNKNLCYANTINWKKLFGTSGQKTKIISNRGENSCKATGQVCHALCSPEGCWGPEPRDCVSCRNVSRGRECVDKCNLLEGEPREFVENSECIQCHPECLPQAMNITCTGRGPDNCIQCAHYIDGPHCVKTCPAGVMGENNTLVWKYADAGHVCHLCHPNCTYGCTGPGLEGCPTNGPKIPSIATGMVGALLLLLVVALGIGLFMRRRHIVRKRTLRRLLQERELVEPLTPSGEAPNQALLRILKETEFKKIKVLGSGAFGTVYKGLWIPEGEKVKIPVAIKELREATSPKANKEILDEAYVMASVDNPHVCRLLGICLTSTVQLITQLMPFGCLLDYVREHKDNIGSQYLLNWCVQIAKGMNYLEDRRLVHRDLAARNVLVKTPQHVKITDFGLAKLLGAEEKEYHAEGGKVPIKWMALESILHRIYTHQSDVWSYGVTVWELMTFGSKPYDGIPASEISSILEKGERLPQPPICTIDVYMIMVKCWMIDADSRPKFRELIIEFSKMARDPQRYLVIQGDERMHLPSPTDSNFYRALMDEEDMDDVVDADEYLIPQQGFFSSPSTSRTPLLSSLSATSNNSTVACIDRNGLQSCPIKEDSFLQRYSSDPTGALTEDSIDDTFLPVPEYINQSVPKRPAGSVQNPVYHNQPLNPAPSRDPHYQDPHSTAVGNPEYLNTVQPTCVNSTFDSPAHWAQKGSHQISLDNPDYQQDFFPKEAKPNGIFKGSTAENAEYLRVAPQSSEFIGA
Follistatin-related protein 3 (Homo sapiens), sequence (O95633 whole entry, looked up): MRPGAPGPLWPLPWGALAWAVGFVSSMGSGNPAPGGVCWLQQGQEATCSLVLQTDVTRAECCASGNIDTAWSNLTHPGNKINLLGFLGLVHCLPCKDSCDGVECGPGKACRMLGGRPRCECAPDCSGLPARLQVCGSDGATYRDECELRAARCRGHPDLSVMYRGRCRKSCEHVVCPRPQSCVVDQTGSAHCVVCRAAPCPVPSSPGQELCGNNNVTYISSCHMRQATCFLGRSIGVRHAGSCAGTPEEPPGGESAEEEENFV

Regarding `CCCCC(=C=CC[C@H](O)c1ccc(OCCO)cc1)C[C@H](O)COCc1ccccc1`, the composite z-score in assay [1] is 1.07; in [2], -0.221; in assay [3] it was -0.0323; in assay [5], 0.793; in assay [6] it was -0.171; in [7], -0.304. Besides, the composite z-score in [8] was -0.603; in [9] it was -0.259; in assay [10], 1.12; in [11], 0.383; in [13], -0.233; in [14], -0.567. Further, the composite z-score in assay [15] is -0.377; in assay [16], -0.0685; in assay [17] it was 0.14; in assay [18], -0.0168; in assay [19] it was 0.941; in [20], 0.134. For the same compound, the figures for the z-score in assay [4] and in assay [12] were -0.639 (inactive) and -1.77, respectively.

For `CCCNC(=O)[C@@]1(C)c2ccccc2C(=O)N(Cc2ccccc2)[C@H]1c1ccc(CO)cc1`, the composite z-score in [1] was 0.956; in assay [2], 0.74; in assay [3] it was 0.963; in assay [5], 0.391; in assay [6] it was -0.136; in [7], -1.54. Further, the composite z-score in assay [8] is -0.487; in assay [9] it was -0.766; in [10] it was -0.765; in [11] it was 0.391; in assay [13], -0.626; in assay [14], -0.0596. For the same compound, the composite z-score in assay [15] is 0.095; in assay [16], -0.197; in assay [17], -0.0421; in [18], -0.378; in assay [19], 0.78; in assay [20] it was -0.612. The z-score in assay [4] was 1.34 (inactive); in assay [12] it was 0.398.

Regarding `CC(C)(C)OC(=O)CC[C@]1(C(=O)N2CCCCC2)COC(c2ccc(OCCCO)cc2)=N1`, the composite z-score in [1] was 1.7; in [2], 0.14; in assay [3], 0.48; in assay [5] it was 1.54; in [6], 1.29; in [7] it was 0.101. For the same compound, the composite z-score in [8] was 0.324; in assay [9], -0.421; in assay [10], 0.567; in assay [11], 1.45; in assay [13] it was 0.393; in assay [14], 1.4. Also, the composite z-score was -0.257 in assay [15]; 0.0775 in [16]; 0.385 in assay [17]; -0.614 in assay [18]; 1.36 in [19]; 0.302 in [20]. Further, the figures for the z-score in [4] and in assay [12] were -0.527 (inactive) and -0.523, respectively.

Turning to `CC(C)CNC(=O)[C@@]1(c2ccc([N+](=O)[O-])cc2)CC(=O)N(C2CCCCC2)[C@@H]1c1ccc(CO)cc1`, the composite z-score in assay [1] came out at 0.388; in [2] it was 0.368; in [3], 0.453; in [5], 0.735; in [6], 0.484; in assay [7] it was 0.103. Also, the composite z-score was 0.0017 in [8]; -0.362 in [9]; 0.517 in [10]; 0.292 in assay [11]; 0.155 in assay [13]; 0.1 in [14]. Also, the composite z-score is -0.151 in assay [15]; -0.0539 in assay [16]; -0.0553 in assay [17]; 0.323 in assay [18]; 2 in [19]; 0.0127 in assay [20]. In addition, the z-score in [4] was -0.472 (inactive); in [12], -1.07.

On to `C[C@]1(C(=O)NCC(F)(F)F)c2ccccc2C(=O)N(Cc2ccccc2)[C@H]1c1ccc(CO)cc1`, for which the composite z-score in assay [1] was 0.905; in assay [2] it was -0.0306; in assay [3], 0.543; in [5] it was -1.63; in [6] it was -1.8; in assay [7], -1.3. Also, the composite z-score is -1.47 in assay [8]; -1.71 in assay [9]; -0.264 in [10]; -0.0857 in [11]; -0.722 in assay [13]; -0.21 in assay [14]. Further, the composite z-score in assay [15] was 0.799; in [16] it was -0.287; in assay [17] it was -0.147; in assay [18], -0.0799; in assay [19] it was 0.015; in assay [20], -0.553. The z-score in assay [4] was 0.0226 (inactive); in assay [12] it was -0.501.
